High-throughput results: PubChem BioAssay, The Scripps Research Institute Molecular Screening Center
PAFAH1B3 inh: inhibitors of human PAFAH1B3. 340,000 tested, 0.28% active. inhibition, % at 3.39 µM. AID 492972. recombinant PAFAH1B3, FP-rhodamine probe, fluorescence polarization;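 active = inhibition above the screen-wide average of all tested compounds plus 3 SD, cut at about 25% in these data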
PP5 primary: blocks human protein phosphatase 5 activity. 320,000 tested, 0.18% active. inhibition, % at 6.7 µM. purified PP5c, OMFP substrate fluorescence;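 active = inhibition above the campaign's mean inhibition across all tested compounds plus 3 SD, cut at about 9.5% in these data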
PAFAH2 FP inh: PAFAH2 (human) inhibition; recombinant PAFAH2, FP-rhodamine activity probe, fluorescence polarization; inhibition, % at 3.39 µM; Q99487; 340,000 tested, 0.99% active; AID 492956;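 active = inhibition above the mean over all tested compounds plus 3 SD, cut at about 30% in these data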;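 also: inhibitors block probe labeling of enzyme so polarization drops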
PP1 counter: blocks human PP1-alpha phosphatase, a PP5 counter-screen; purified PP1alpha, OMFP fluorescence; inhibition, % at 6.7 µM; 320,000 tested, 0.9% active;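 active = inhibition above the mean inhibition of all tested compounds plus 3 SD, computed separately for each screening campaign, cut at about 15% in these data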
PAFAH1B2 inh: PAFAH1B2 (human) inhibition; recombinant PAFAH1B2, FP-rhodamine activity probe, fluorescence polarization; P68402; inhibition, % at 3.39 µM; AID 492953; 340,000 tested, 1.2% active;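 active = inhibition above the mean of all tested compounds plus 3 SD, cut at about 24% in these data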
Target sequence (P68402 whole entry, looked up): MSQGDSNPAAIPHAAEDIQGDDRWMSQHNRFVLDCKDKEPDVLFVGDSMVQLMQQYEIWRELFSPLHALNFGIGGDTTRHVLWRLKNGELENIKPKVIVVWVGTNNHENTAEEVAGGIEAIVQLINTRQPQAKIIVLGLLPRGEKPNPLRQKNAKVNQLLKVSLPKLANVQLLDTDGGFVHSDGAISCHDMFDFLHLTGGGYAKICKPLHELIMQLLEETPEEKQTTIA
pPAFAH inh: pPAFAH (human) enzyme inhibition; recombinant pPAFAH, FP-rhodamine probe fluorescence polarization; inhibition, % at 3.39 µM; 330,000 tested, 1.5% active;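 active = inhibition above the mean inhibition across the screen plus 3 SD, cut at about 25% in these data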;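 also: inhibitors block binding of the rhodamine activity-based probe so polarization drops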
Target sequence (Q13093 whole entry, looked up): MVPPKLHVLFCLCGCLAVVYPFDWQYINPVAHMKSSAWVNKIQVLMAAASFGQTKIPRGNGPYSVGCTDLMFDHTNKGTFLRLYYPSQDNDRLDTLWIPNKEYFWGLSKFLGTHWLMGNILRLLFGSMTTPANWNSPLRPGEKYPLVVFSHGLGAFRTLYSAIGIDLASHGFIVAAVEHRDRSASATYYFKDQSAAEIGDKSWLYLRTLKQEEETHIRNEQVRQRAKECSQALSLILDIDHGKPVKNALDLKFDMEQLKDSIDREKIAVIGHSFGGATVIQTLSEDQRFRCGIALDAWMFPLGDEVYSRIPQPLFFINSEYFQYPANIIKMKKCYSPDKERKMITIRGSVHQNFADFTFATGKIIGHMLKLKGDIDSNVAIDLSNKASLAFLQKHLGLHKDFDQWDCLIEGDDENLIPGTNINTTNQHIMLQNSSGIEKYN
PAFAH2 FP conf: confirmation of human PAFAH2 inhibitors; shares compounds with PAFAH2 FP inh; inhibition, % at 3.39 µM; recombinant PAFAH2, FP-rhodamine activity probe, fluorescence polarization; 2,300 tested, 65% active;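 active = mean inhibition over three repeats above a set limit taken from the earlier primary screen, cut at about 30% in these data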;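 also: inhibitor blocks binding of rhodamine activity probe so polarization falls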
Numbers stand for hits; - = inactive; . = no result given. Only some compounds are listed: those with a hit (about 3.4% of all), similar ones and a draw of the others.

SMILES | PAFAH1B3 inh | PP5 primary | PAFAH2 FP inh | PP1 counter | PAFAH1B2 inh | pPAFAH inh | PAFAH2 FP conf
COc1ccc(C(=O)OCC(=O)NC2CC2)cc1S(=O)(=O)N(C)Cc1ccccc1 | - | - | 54 | - | - | - | 49
Cc1cc(C)cc(NS(=O)(=O)c2ccc(NC(=O)c3ccccc3C(=O)O)cc2)c1 | . | - | . | - | . | - | .
O=c1c2sccc2[nH]c(=S)n1Cc1ccccc1 | - | - | 62.5 | - | - | - | 52.4
O=C1OCC/C1=C\OCCCO/C=C1\CCOC1=O | - | - | - | - | - | - | .
O=C1CCCC/C=C\C[C@H](CC(=O)N(CCO)Cc2ccccc2)C(=O)N[C@@H](Cc2ccccc2)CO1 | - | . | 45 | . | - | - | -
CCCC(=O)NC(c1ccccc1OC)c1ccc2cccnc2c1O (stereo not drawn) | - | - | - | - | - | - | .
COc1cc2nc(-c3ccc(Br)o3)oc(=O)c2cc1OC | - | - | 53 | - | - | - | 41
COc1ccc(S(=O)(=O)NCCSC(C)(C)C)c(Cl)c1Cl | - | - | - | - | - | - | .
Cc1ccc(Nc2nc(N)nc(CSC(=S)N3CCOCC3)n2)c(C)c1 | - | - | 46 | - | - | - | 42
Cc1cc(C)nc(Sc2nc(C)nc3c2oc2ccccc23)n1 | - | - | - | - | - | - | .
COC(=O)c1c(NC(=O)c2cccc(S(=O)(=O)N3CCN(C)CC3)c2)sc(C)c1C | - | - | 30 | - | - | - | -
Cc1nn(-c2ccccc2)c(C)c1C(=O)OCC(=O)Nc1ccccc1 | - | - | 55 | - | - | - | 43
O=C1c2ccccc2-n2c1nc1ccccc1c2=O | - | - | 32 | - | - | - | -
COc1cc(C(=O)OCC(=O)NCC2CCCCC2)ccc1OCC(C)C | - | - | 68 | - | - | - | 61
N#Cc1ccc(Cl)cc1NC(=O)COC(=O)c1ccc2c(c1)OCCO2 | - | - | 66 | - | - | - | 68
CCOP(=O)(OCC)C(NC(=O)c1ccc(OC)c(OC)c1)c1ccccc1 (stereo not drawn) | - | - | - | - | - | - | .
Nc1[nH]n2c(=O)cc(-c3ccccc3)nc2c1N=Nc1ccccc1 | - | - | 32 | - | - | - | -
COc1cccc(/C=N/Nc2nccnc2Cl)c1O | - | . | - | . | - | . | .
COc1ccc(CNc2nc(C)cc(C)c2C#N)cc1 | - | - | - | - | - | - | .
COc1ccccc1/C=C1\SC(=S)N(CCC(=O)Nc2cccc(O)c2)C1=O | - | - | - | - | - | - | .
O=C(COC(=O)C1=COCCO1)Nc1ccc(Br)cc1Br | - | . | 58 | . | - | - | 46
COc1cc(C(=O)OCC(=O)Nc2ccc(C)cc2)cc(OC)c1OC | - | - | 31 | - | - | - | -
NS(=O)(=O)c1ccc(NC(=O)CN2CCN(S(=O)(=O)c3ccc(F)cc3)CC2)cc1 | - | - | - | - | - | - | .
CCCC(C)NC(=O)COC(=O)c1cccc(NS(C)(=O)=O)c1 (stereo not drawn) | - | - | 37.1 | - | - | - | -
COc1cc(/C=N/NC(=O)c2ccc(Cl)c(S(N)(=O)=O)c2)ccc1OCC(N)=O | - | - | - | - | - | - | .
SMILES | PAFAH1B3 inh | PP5 primary | PAFAH2 FP inh | PP1 counter | PAFAH1B2 inh | pPAFAH inh | PAFAH2 FP conf
Cc1ccc(CNC(=O)c2nnn(CC(=O)Nc3cc(C)cc(C)c3)c2N)cc1 | - | - | - | - | - | - | .
COc1cccc(/C=C/C(=O)OCC(=O)Nc2cccc(S(=O)(=O)NC3=NCCCCC3)c2)c1 | - | . | 50 | . | - | - | 42
Cc1ccc(C(=O)OCC(=O)NCCc2ccccc2)cc1C | - | - | 57.4 | - | - | - | 32.9
O=C(COC(=O)c1ccc2c(c1)OCCO2)NC1CCCCC1 | - | - | 87 | - | - | - | 77
COc1ccccc1C1C(C(=O)c2ccc(C)o2)=C(O)C(=O)N1c1cc(C)on1 (stereo not drawn) | - | - | - | - | - | - | .
COc1ccc(C(=O)OCn2nnc3ccccc3c2=O)cc1 | - | - | 42.6 | - | - | - | 36.9
COc1ccc(-n2nc(C)c3onc(C)c3c2=O)cc1 | . | - | . | - | . | - | .
COc1ccc(C(=O)OCC(=O)NCc2cccs2)c(OC)c1OC | - | . | 72 | . | - | - | 65
O=C(OCc1nc2ccccc2s1)c1cccc(S(=O)(=O)N2CCOCC2)c1 | - | - | 45 | - | - | - | -
CCN1CCN(c2ccc(S(=O)(=O)N3CCOCC3)cc2NC(=O)c2ccccc2SC)CC1 | - | - | - | - | - | - | .
Cc1cccn2c(=O)c3cc(S(=O)(=O)c4ccccc4)c(=N)n(Cc4cccnc4)c3nc12 | - | - | 38 | - | - | - | 33
COc1cc(/C=N/N=C2\CC3CCC2(C)C3(C)C)ccc1O (stereo not drawn) | - | - | - | - | - | - | .
CN1CCN(C(=O)c2cc(COc3ccc(F)cc3Cl)on2)CC1c1ccccc1 (stereo not drawn) | - | - | - | - | - | - | .
CC(=O)Nc1ccc(NC(=O)c2cccc(-c3cc4ccccc4oc3=O)c2)cc1 | - | - | - | - | - | - | .
COc1ccc(CNC(=O)C2(CC3CC(c4ccccc4)=NO3)CCN(C(=O)Cc3ccc(F)cc3)CC2)cc1 (stereo not drawn) | - | - | - | - | - | - | .
O=C(Nc1ccc(-c2csc(Nc3ccccc3)n2)cc1)c1cc([N+](=O)[O-])cc(C(F)(F)F)c1 | - | - | 50.1 | - | - | - | -
O=C(O)c1ccc(/C=C2\SC(=S)N(NC(=O)c3ccccc3)C2=O)cc1 | - | - | - | - | - | - | .
CCOc1ccc(C(=O)OCn2nnc3ccccc3c2=O)cc1OC | - | - | 63.0 | - | - | - | 51.7
CCOC(=O)c1nnn(-c2nonc2-n2cccc2)c1CCl | - | - | 31 | - | - | - | 44
COc1cccc(/C=C/C(=O)NNC(=O)c2cc(C)oc2C)c1 | - | - | - | - | - | - | .
CCCn1c(SCC(N)=O)nc2c(c1=O)C1(CCCC1)Cc1ccccc1-2 | - | - | - | - | - | - | .
COc1cccc(C2C(C(=O)c3cc4ccccc4o3)=C(O)C(=O)N2c2cc(C)on2)c1OC (stereo not drawn) | - | - | 35.5 | 15.2 | - | - | -
O=C(COC(=O)c1ccc(O)cc1O)Nc1ccc(Cl)cn1 | - | - | - | - | - | - | .
Cc1ccccc1NC(=O)COC(=O)CC1CCCC1 | - | . | 43 | . | - | . | -
Cc1ccc(N2CCN(/N=C/c3ccncc3)CC2)cc1 | - | - | - | - | - | - | .
CC1CN(c2sc(S(C)(=O)=O)nc2S(=O)(=O)c2ccc(Cl)cc2)CC(C)O1 (stereo not drawn) | - | - | - | - | - | - | .
Nc1nnc(SCC(=O)OCC(=O)Nc2ccc(Br)cc2)s1 | - | - | - | - | - | - | .
O=C(COC(=O)C1CC2C=CC1C2)NCc1ccco1 (stereo not drawn) | - | - | 32.4 | - | - | - | -
CCn1nc(C)c(CN2CCc3c([nH]c4ccccc34)C2C(C)(C)C)c1C (stereo not drawn) | - | - | - | - | - | - | .
O=C(COC(=O)c1ccco1)Nc1ccccc1 | - | - | 68.1 | - | - | - | 65.5
